# Assay results taken from PubChem BioAssay (NCATS).
# “And” between values parts separate entries of the source, which are not always exact repeats. Identical values can stand only once. Inconclusive results are not listed. A call without a number means that no potency is given here. The source made the active and inactive calls. Calls follow the shape of the dose curve; as a rule, active = well fitted inhibition curve with a large enough effect; inconclusive = small, poorly fitted or top-dose-only effect; inactive = no such curve, though single readings can be large or run the other way.
# Test: Primary qHTS for inhibitors of nuclear receptor binding SET domain protein 2 (NSD2) in an RCH-ACV wild type WT cells (2C) (AID 1645877); also: nearly all actives have a fitted effect of over 70% in size
# Details: RCH-ACV (leukaemia line) NSD2 WT (2C) viability, CellTiter-Glo, 72 h; series mostly up to 44.9 µM
# Potency is read from the fitted curve at half-maximal effect.
row,SMILES,Potency
1,CC1(C)S[C@@H]2[C@H](NC(=O)[C@H](N)c3ccc(O)cc3)C(=O)N2[C@H]1C(=O)O,inactive
2,O=C(CS)Nc1ccccc1,inactive
3,O=C(Nc1ccc(C(=O)O)c(O)c1)c1ccccc1,inactive
4,CC(C)OC(=O)c1cc(C(=O)OC(C)C)cc([N+](=O)[O-])c1,inactive
5,Cc1c(N)c(=O)n(-c2ccccc2)n1C,inactive
6,COC(=O)C1=C(C)NC(C)=C(C(=O)OCC(C)C)C1c1ccccc1[N+](=O)[O-] (stereo unspecified),26.6 µM (active)
7,N#C/C(=C\c1ccc(O)c(O)c1)C(=O)NCc1ccccc1,9.2 µM (active) and 11.8 µM (active)
8,O=C(O)[C@H](CC(=O)N1C[C@H]2CCCC[C@H]2C1)Cc1ccccc1,inactive
9,O=C(CCN1CCN(CCO)CC1)N1c2ccccc2Sc2ccc(C(F)(F)F)cc21,inactive
10,COc1cc(NC(C)CCCN)c2ncccc2c1 (stereo unspecified),5.31 µM (active)
11,C=CCCCCCCCCC(=O)O,inactive
12,C=CCc1cccc(/C=N/NC(=O)CN2CCN(Cc3ccccc3)CC2)c1O,7.42 µM (active)
13,COC(=O)Nc1nc2ccc(C(=O)C3CC3)cc2[nH]1,0.266 µM (active)
14,CC1(C)S[C@@H]2[C@H](NC(=O)[C@H](N)c3ccccc3)C(=O)N2[C@H]1C(=O)O,inactive
15,COc1cc(/C=C/C(=O)N2CCN(CC(=O)N3CCCC3)CC2)cc(OC)c1OC,inactive
16,O=Cc1ccc(O)c(O)c1O,16.8 µM (active)

row,SMILES,Potency
1,CCCCN(CC)c1nc(C)nc2c1c(C)cn2-c1c(C)cc(C)cc1C,inactive
2,COc1cc2c3cc1Oc1cc(ccc1O)C[C@@H]1c4c(cc(OC)c(O)c4Oc4ccc(cc4)C[C@@H]3N(C)CC2)CC[N+]1(C)C,inactive
3,COc1cccc2c1C(=O)c1c(O)c3c(c(O)c1C2=O)C[C@@](O)(C(=O)CO)C[C@@H]3O[C@H]1C[C@H](N)[C@H](O[C@@H]2CCCCO2)[C@H](C)O1,0.0038 µM (active)
4,O=C(O)CC1CC(c2ccccc2)=NO1 (stereo unspecified),inactive
5,Cc1ccc2c(n1)Oc1ccc(C(C)C(=O)OCC(=O)N(C)C)cc1C2 (stereo unspecified),inactive
6,CCCCCCCCCCCCCCCC(=O)OC(C)C,inactive
7,Cc1[nH]cnc1CN1CCc2c(c3ccccc3n2C)C1=O,inactive
8,C[C@H](O)[C@H](O)[C@H]1CNc2nc(N)[nH]c(=O)c2N1,inactive
9,Oc1c(Br)cc(Br)c2cccnc12,3.35 µM (active)
10,CC(=O)O[C@H]1C[C@@]2(C)[C@@H](C[C@@H](O)[C@H]3[C@@]4(C)CC[C@@H](O)[C@@H](C)[C@@H]4CC[C@@]32C)/C1=C(\CCC=C(C)C)C(=O)O,inactive
11,c1ccc2sc(SN3CCOCC3)nc2c1,inactive
12,O=c1[nH]c2ccccc2n1CCCN1CCN(C(c2ccccc2)c2ccccc2)CC1,23.7 µM (active)
13,CC(C(=O)O)c1ccc(C(=O)c2ccccc2)s1 (stereo unspecified),inactive
14,CN(C)CCn1nnnc1SCC1=C(C(=O)O)N2C(=O)[C@@H](NC(=O)Cc3csc(N)n3)[C@H]2SC1,inactive
15,COc1ccc(-c2cc(=S)ss2)cc1,inactive
